The source of these data is PubChem BioAssay (NCATS).

Inconclusive results are not listed. The source made the active and inactive calls. Unless noted, calls follow the shape of the dose curve; as a rule, active = well fitted curve in the direction sought with a large enough effect; inconclusive = small, poorly fitted or top-dose-only effect, or another doubt; inactive = no such curve, though single readings can be large; an effect the other way counts as inactive or inconclusive.

In assay [1] the target is 3',5'-cyclic-AMP phosphodiesterase 4B (Homo sapiens) (UniProt Q07343). Kind of assay: qHTS Assay for Inhibitors of PDE-IV (AID 607; active = well fitted activation curve with a large enough effect in the main read-out, with a control signal flat, not every such curve was filed as active; also: potency is read from the fitted curve at half-maximal effect). The method in brief: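 HEK293 ACTOne cells with CNG channel (1000/well), endogenous PDE4; membrane potential dye, compounds up to 22.9 uM final. Fluorescence Ex 535/Em 590; RO 20-1724 (100 uM final) as reference.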
For orientation: In qHTS, concentration-response curves come from the screen itself.

Assay [2] in a line: qHTS Assay for Identification of Small Molecule Agonists for Thrombopoietin (TPO) Signaling Pathway (AID 917). The method in brief:
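Quantitative HTS for pathway activators: compounds were pin-transferred onto IL-3-starved Ba/F3 cells expressing human TPO receptor, TPO was added at its EC50 (26 pM final), and after 24 hrs at 37 C reporter luciferase was measured.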

Assay [3] addresses Muscarinic acetylcholine receptor M1 (Rattus norvegicus) (UniProt P08482). The assay can be described thus: qHTS Assay for Antagonists of Acetylcholine Muscarinic M1 Receptor: Kinetic Measurement of Intracellular Calcium Response (AID 943). Also: nearly all actives have a fitted effect of over 75% in size. Also: potency is read from the fitted curve at half-maximal effect. Put shortly: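 Quantitative HTS in CHO-M1 (rat receptor) cells: 10 min compound exposure ahead of 100 nM carbachol, Fluo-4 fluorescence followed 4 min, value expressed as peak-to-basal ratio.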

Assay [4] can be described thus: S16 Schwann cell viability assay (CellTiter-Glo assay) (AID 624031).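 Also: native untransfected S16 rat Schwann cells; nearly all actives have a fitted effect of over 70% in size.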 The method in brief: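 Counter-screen for cytotoxicity: parental S16 rat Schwann cells lacking the PMP22 reporters, treated 24 h with compound, viability from cellular ATP by CellTiter-Glo luminescence, normalized to DMSO (0%) and no-cell wells.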
For orientation: ATP-based viability assays read luminescence as a measure of living cells.

Assay [5] in a line: S16 Schwann cell PMP22 intronic element firefly luciferase assay (AID 624032). Also: nearly all actives have a fitted effect of over 30% in size. The method in brief:
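Luciferase reporter of PMP22 intronic-element expression in stably transfected S16 rat Schwann cells, read by ONE-Glo luminescence after 24 h compound exposure at 37 C. Activity scaled between DMSO (0%) and positive-control PTC124; concentration-effect curves quality-classified.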

The nature of assay [6]: S16 Schwann cell PMP22 intronic element beta-lactamase assay (AID 624044; calls by dose curve; also: nearly all actives have a fitted effect of over 15% in size). The settings on record: S16 rat Schwann cells, PMP22 element beta-lactamase FRET, 24 h; ratio activity, negative = inhibition: at 38.3 µM (top of the series) unless noted. Put shortly:
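Beta-lactamase reporter under a PMP22 intronic regulatory element in stable S16 rat Schwann cells; 24 h compound exposure. 460 nm blue signal normalized between DMSO (0%) and potassium clavulanate, with 535 nm FRET tracking viability; curves classed by r2 and response.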

The subject of a further assay is 7G8. Kind of assay: qHTS profiling for inhibitors of Plasmodium falciparum proliferation (AID 504749). Also: nearly all actives have a fitted effect of over 60% in size. Also: potency is read from the fitted curve at half-maximal effect. Conditions: P. falciparum in erythrocytes, SYBR Green DNA, 72 h; series mostly up to 12.8 µM. The method in brief:
(§1)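 In a 72 h erythrocytic culture (37 C, humidified, 5% CO2) at 2.5% hematocrit and 0.3% starting parasitemia, compounds were tested; SYBR Green I in detergent lysis buffer stained parasite DNA overnight.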

For the next assay, the system named is AS120. Described as above. The settings on record: P. falciparum in erythrocytes, SYBR Green DNA, 72 h; series mostly up to 28.7 µM. Put shortly: as §1
In another assay the test system is ATS189. The description is as above. Conditions: P. falciparum in erythrocytes, SYBR Green DNA, 72 h; series mostly up to 28.7 µM. Put shortly: as §1
For the next assay, the system named is CP185. The description is as above. Conditions: P. falciparum in erythrocytes, SYBR Green DNA, 72 h; series mostly up to 28.7 µM. Put shortly: as §1
For another assay, the system named is CP192. The description is as above. The settings on record: P. falciparum in erythrocytes, SYBR Green DNA, 72 h; series mostly up to 28.7 µM. Put shortly:
as §1

The test system of another assay is CP194. The description is as above. Conditions: P. falciparum in erythrocytes, SYBR Green DNA, 72 h; series mostly up to 28.7 µM. The method in brief:
as §1

The next assay deals with CP201. The assay is described as above. The settings on record: P. falciparum in erythrocytes, SYBR Green DNA, 72 h; series mostly up to 28.7 µM. The method in brief: as §1
The next assay has as its system CP286. The assay is described as above. The settings on record: P. falciparum in erythrocytes, SYBR Green DNA, 72 h; series mostly up to 28.7 µM. Put shortly: as §1
For another assay, the system named is CP305. Described as above. Conditions: P. falciparum in erythrocytes, SYBR Green DNA, 72 h; series mostly up to 28.7 µM. The method in brief: as §1
A further assay concerns DFO2036. Described as above. Conditions: P. falciparum in erythrocytes, SYBR Green DNA, 72 h; series mostly up to 28.7 µM. Put shortly:
as §1

A further assay concerns DIV30. The description is as above. Conditions: P. falciparum in erythrocytes, SYBR Green DNA, 72 h; series mostly up to 28.7 µM. Put shortly: as §1
Another assay concerns HB3. The description is as above. Conditions: P. falciparum in erythrocytes, SYBR Green DNA, 72 h; series mostly up to 28.7 µM. Put shortly: as §1
The next assay has as its system P94_40. The description is as above. Conditions: P. falciparum in erythrocytes, SYBR Green DNA, 72 h; series mostly up to 28.7 µM. The method in brief: as §1
In another assay the test system is TAB113. The assay is described as above. The settings on record: P. falciparum in erythrocytes, SYBR Green DNA, 72 h; series mostly up to 28.7 µM. The method in brief:
as §1

Muscarinic acetylcholine receptor M1 (Rattus norvegicus), sequence (P08482 whole entry, looked up): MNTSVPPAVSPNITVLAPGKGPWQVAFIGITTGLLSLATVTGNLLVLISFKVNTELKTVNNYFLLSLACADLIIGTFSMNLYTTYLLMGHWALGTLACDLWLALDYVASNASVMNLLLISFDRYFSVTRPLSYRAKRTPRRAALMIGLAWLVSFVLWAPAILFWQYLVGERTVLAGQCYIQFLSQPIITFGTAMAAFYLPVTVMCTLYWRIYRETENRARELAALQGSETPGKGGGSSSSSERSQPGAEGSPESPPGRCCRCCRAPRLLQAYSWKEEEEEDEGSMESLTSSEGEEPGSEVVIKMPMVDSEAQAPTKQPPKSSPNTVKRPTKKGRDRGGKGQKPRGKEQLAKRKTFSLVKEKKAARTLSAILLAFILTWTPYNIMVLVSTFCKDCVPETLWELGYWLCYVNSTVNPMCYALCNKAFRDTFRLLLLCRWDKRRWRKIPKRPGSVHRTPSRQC
3',5'-cyclic-AMP phosphodiesterase 4B (Homo sapiens), sequence (Q07343 whole entry, looked up): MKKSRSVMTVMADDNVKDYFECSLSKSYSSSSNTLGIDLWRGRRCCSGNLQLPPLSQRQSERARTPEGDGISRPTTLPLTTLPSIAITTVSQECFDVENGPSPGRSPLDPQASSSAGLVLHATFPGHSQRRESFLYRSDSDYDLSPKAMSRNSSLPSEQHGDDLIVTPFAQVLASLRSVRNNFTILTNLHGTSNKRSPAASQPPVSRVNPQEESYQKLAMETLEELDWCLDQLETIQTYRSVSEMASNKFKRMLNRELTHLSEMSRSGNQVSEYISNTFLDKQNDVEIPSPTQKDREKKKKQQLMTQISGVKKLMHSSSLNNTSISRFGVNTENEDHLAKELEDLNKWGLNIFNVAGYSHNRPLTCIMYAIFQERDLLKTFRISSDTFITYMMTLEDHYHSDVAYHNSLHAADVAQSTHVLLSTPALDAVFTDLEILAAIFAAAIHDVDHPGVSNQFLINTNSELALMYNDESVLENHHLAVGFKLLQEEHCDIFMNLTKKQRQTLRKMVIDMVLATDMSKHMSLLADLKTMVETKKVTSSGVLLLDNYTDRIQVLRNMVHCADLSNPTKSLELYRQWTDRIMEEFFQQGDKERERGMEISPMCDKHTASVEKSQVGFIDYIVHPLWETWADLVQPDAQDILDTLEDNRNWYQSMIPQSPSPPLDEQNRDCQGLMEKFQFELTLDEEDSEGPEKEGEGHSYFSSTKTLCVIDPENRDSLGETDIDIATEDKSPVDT

With `COc1cc(C=C(C#N)C#N)cc(O)c1O`, the Potency entry in [1] and in assay [3] was “inactive” throughout. Besides, the compound was classed as inactive in assay [2].

With `CCN(CC)C(=O)N[C@@H]1C[C@@H]2c3cccc4[nH]cc(c34)C[C@H]2N(C)C1`, the Potency entry in [4], in [5] and in assay [6] was “inactive” throughout. Besides, in the assay on 7G8, the Potency is 4.47 µM (active).

With `CCCC[N+]1(C)C2CC(OC(=O)C(CO)c3ccccc3)CC1C1OC12` (stereo not given), the Potency result (in [4]; in [5]; in assay [6]; with 7G8; with AS120; in the assay on ATS189) was “inactive” each time. Moreover, the Potency result in the assay with CP185, with CP192, in the assay on CP194, with CP201, in the assay with CP286 and in the assay with CP305 was “inactive” throughout. Besides, the Potency result in the assay with DFO2036, with DIV30, in the assay on HB3, with P94_40 and in the assay with TAB113 was “inactive” in each case.

In the case of `C[C@H]1OC[C@@H](C[N+](C)(C)C)O1`, the result in [2] was inactive. Further, the Potency result in assay [3] was “inactive”.

As to `Oc1ccc2c3c1O[C@H]1[C@@H](O)CC[C@@]4(O)C(C2)N(CC2CCC2)CCC314` (stereo not given in full), the Potency result (in assay [4]; in [6]; in the assay on AS120; in the assay with ATS189; in the assay on CP185; with CP192) was “inactive” throughout. Also, the Potency entry in the assay with CP194, in the assay on CP201, with CP286, with CP305, in the assay with DFO2036 and with DIV30 was “inactive” in each case. Further, the Potency entry with HB3, in the assay on P94_40 and in the assay with TAB113 was “inactive” each time.

Regarding `CCCN(CCC)C(=O)Cc1c(-c2ccc(Cl)cc2)nc2c(Cl)cc(Cl)cn12`, the Potency in assay [1] was 2.51 µM (active). The compound was called inactive in [2]. Further, in assay [3], the Potency result was “inactive”.

On to `NNCc1cccc(O)c1`, for which, in assay [1], the Potency entry is “inactive”. Besides, the result in [2] was inactive.

For `CC(C)(O)C1C2OC(=O)C1[C@]1(O)C[C@H]3O[C@]34C(=O)O[C@H]2[C@]14C` (stereo not given in full) (tested in a mixture with another compound), the Potency result (in assay [5]; in assay [6]; with 7G8; with AS120; in the assay on ATS189; in the assay on CP185) was “inactive” in each case. Further, the Potency result in the assay on CP192, in the assay on CP194, in the assay on CP201, in the assay on CP286, in the assay on CP305 and in the assay on DFO2036 was “inactive” throughout. Also, the Potency entry in the assay on DIV30, with HB3, in the assay on P94_40 and in the assay on TAB113 was “inactive” each time.

Regarding `CCCCN1C2CCC1CC(OC(c1ccc(F)cc1)c1ccc(F)cc1)C2` (stereo not given), in [3], the Potency is 0.398 µM (active).

For the compound `CC[C@@H](CO)NC(=O)[C@H]1C=C2c3cccc4c3c(cn4C)C[C@H]2N(C)C1`, the Potency entry in assay [1] is “inactive”.

In the case of `CNC(C)[C@@H](O)c1ccc(O)cc1` (stereo not given in full), the Potency result (in assay [4]; in assay [5]; in the assay on 7G8; with AS120; in the assay on ATS189; in the assay on CP185) was “inactive” in each case. Further, the Potency result in the assay with CP192, in the assay with CP194, with CP201, with CP286, in the assay on CP305 and with DFO2036 was “inactive” throughout. Besides, the Potency result in the assay with DIV30, in the assay with HB3, with P94_40 and in the assay on TAB113 was “inactive” throughout.
